# The source made the active and inactive calls.
# Assays:
# [1] = tested on: Plasmodium falciparum Sir2 (PF13_0152, Sir2A); assay: pfSir2 binders on small-molecule microarrays, primary screen, biochemical, small-molecule microarray, 635 nm fluorescence (AID 1098); conditions: small-molecule microarray binding, fluorescence 635 nm; higher = more signal;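 also: score merges spot fluorescence intensity with its signal-to-noise ratio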
# [2] = small-molecule microarray binders of probe aDKK1, primary screen, biochemical, biotinylated probe, 635/667 nm fluorescence (AID 1099); conditions: higher = more signal;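 also: score merges 667nm spot fluorescence with signal to noise across triplicate slides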
# [3] = small-molecule microarray binders of probe aCHRDL2, primary screen, biochemical, biotinylated probe, 635/667 nm fluorescence (AID 1100); conditions: higher = more signal
# [4] = splicing luciferase reporter signal modulators, primary screen, spliceosome inhibition project, cell-based, HEK293, splice +/- reporter (AID 1101); conditions: luminescence, 24 h, higher = more signal, called active from +8 up or from −8 down;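 also: HEK293 cells carrying a splicing-competent luciferase reporter gene; test concentration not given here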
# [5] = biological target: Fibroblast growth factor 10 (Homo sapiens) (UniProt O15520); assay: FGF10 binders on small-molecule microarrays, primary screen, biochemical, small-molecule microarray, 635 nm fluorescence (AID 1102); conditions: FGF10 binding, fluorescence 635 nm, higher = more signal
# Chain of Fibroblast growth factor 10 (Homo sapiens) (O15520 whole entry, looked up): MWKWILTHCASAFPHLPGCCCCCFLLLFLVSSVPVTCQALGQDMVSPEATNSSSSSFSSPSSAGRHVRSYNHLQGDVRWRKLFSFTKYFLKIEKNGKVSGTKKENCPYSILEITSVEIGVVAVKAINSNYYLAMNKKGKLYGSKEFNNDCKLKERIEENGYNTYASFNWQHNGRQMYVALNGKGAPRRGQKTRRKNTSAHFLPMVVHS
# [6] = tested on: glycogen synthase kinase-3 (GSK3A per assay name; protocol says GSK3B); assay: GSK3 binders on small-molecule microarrays, primary screen, biochemical, small-molecule microarray, 635 nm fluorescence, GSK3A (AID 1103); conditions: small-molecule microarray binding, fluorescence 635 nm; higher = more signal; also: the record names both GSK3A and GSK3B
# [7] = biological target: Epidermal growth factor receptor (Homo sapiens) (UniProt P00533); assay: EGFR binders on small-molecule microarrays, primary screen, biochemical, small-molecule microarray, 635 nm fluorescence (AID 1104); conditions: EGFR binding, higher = more signal;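 also: score merges 667 nm emission intensity with spot signal to noise over triplicate slides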
# Chain of Epidermal growth factor receptor (Homo sapiens) (P00533 whole entry, looked up): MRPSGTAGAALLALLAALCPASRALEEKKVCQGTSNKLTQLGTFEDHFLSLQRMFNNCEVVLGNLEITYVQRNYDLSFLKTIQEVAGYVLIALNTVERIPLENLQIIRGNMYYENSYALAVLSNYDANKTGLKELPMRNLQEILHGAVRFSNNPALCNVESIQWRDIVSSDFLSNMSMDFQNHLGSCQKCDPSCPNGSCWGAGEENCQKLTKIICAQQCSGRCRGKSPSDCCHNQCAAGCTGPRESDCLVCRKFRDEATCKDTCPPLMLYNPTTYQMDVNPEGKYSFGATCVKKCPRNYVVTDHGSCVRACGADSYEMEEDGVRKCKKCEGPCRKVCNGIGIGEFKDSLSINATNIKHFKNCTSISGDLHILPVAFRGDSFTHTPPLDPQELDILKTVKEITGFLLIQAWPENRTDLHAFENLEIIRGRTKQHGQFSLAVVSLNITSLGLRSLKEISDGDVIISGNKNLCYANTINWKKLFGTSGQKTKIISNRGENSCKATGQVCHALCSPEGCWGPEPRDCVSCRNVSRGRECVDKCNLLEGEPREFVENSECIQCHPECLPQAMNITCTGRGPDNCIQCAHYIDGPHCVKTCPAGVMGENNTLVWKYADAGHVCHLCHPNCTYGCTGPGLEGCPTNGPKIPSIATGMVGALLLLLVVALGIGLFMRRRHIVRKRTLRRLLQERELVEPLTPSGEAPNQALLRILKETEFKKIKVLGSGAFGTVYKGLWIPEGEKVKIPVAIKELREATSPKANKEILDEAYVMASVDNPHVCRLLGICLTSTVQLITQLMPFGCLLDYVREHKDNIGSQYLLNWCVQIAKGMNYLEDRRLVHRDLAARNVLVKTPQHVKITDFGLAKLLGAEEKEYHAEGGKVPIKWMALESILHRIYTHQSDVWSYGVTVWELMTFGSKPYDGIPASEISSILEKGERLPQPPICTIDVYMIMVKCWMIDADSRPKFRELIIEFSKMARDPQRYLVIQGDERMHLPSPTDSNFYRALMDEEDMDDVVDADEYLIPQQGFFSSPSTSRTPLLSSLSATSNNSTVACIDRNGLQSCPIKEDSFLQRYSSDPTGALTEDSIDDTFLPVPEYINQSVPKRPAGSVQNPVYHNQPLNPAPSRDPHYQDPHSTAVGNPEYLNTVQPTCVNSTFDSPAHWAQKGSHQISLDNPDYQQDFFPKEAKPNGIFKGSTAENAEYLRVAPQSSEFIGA
# [8] = biological target: Follistatin-related protein 3 (Homo sapiens) (UniProt O95633); assay: FSTL3 binders on small-molecule microarrays, primary screen, biochemical, small-molecule microarray, 635 nm fluorescence (AID 1105); conditions: FSTL3 binding, higher = more signal;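 also: score merges emission near 667 nm and signal to noise per printed spot across three slides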
# Chain of Follistatin-related protein 3 (Homo sapiens) (O95633 whole entry, looked up): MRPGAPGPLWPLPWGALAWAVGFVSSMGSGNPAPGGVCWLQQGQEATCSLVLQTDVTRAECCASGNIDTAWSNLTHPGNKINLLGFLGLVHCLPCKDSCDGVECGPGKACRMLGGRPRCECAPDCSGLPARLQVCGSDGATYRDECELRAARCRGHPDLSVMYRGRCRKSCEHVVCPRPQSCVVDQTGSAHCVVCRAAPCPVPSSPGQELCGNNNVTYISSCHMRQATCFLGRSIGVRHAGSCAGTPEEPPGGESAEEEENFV
# [9] = biological target: Dickkopf-related protein 1 (Homo sapiens) (UniProt O94907); assay: DKK1 binders on small-molecule microarrays, primary screen, biochemical, small-molecule microarray, 635 nm fluorescence scan (AID 1106); conditions: DKK1 binding, higher = more signal;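 also: score merges emission near 667 nm with signal to noise over three replicate slides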
# Chain of Dickkopf-related protein 1 (Homo sapiens) (O94907 whole entry, looked up): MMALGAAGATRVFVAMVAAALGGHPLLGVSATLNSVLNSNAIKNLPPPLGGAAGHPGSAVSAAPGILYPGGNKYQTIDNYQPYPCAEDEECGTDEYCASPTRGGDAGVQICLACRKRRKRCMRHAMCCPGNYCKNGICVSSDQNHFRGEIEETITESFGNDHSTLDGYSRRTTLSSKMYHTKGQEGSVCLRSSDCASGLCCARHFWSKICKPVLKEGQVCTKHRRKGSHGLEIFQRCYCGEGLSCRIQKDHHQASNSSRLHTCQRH
# [10] = tested on: Inhibin beta A chain (activin A); assay: INHBA (activin A) binders on microarrays, primary screen, biochemical, small-molecule microarray, 635 nm fluorescence scan (AID 1107); conditions: small-molecule microarray binding, higher = more signal;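 also: mouse activin A protein probed at 4.33 µg/mL on printed slides; score merges bound-protein fluorescence near 667 nm with spot signal-to-noise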
# [11] = tested on: Human papillomavirus type 1a protein E7 (residues 44-93); assay: HPV1a E7 fragment binders on microarrays, primary screen, biochemical, small-molecule microarray, residues 44-93, 635 nm fluorescence (AID 1108); conditions: small-molecule microarray binding, fluorescence 635 nm; higher = more signal;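 also: E7 fragment applied at 1 µg/mL in TBST for 1 h at 4 C; score combines spot fluorescence with its signal to noise ratio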
# [12] = modulators of HCV replicon luciferase signal, primary screen, HCV replication inhibitor project, Huh7 cells, luciferase reporter (AID 1109); conditions: 48 h, higher = more signal;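 also: huh7 hepatoma cells harbouring a luciferase neomycin HCV replicon reporter; luciferase luminescence as measure of HCV replicon replication; test concentration not given here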
# [13] = biological target: Left-right determination factor 2 (Homo sapiens) (UniProt O00292); assay: LEFTY2 binders on small-molecule microarrays, primary screen, biochemical, small-molecule microarray, 635 nm fluorescence scan (AID 1110); conditions: LEFTY2 binding, higher = more signal
# Chain of Left-right determination factor 2 (Homo sapiens) (O00292 whole entry, looked up): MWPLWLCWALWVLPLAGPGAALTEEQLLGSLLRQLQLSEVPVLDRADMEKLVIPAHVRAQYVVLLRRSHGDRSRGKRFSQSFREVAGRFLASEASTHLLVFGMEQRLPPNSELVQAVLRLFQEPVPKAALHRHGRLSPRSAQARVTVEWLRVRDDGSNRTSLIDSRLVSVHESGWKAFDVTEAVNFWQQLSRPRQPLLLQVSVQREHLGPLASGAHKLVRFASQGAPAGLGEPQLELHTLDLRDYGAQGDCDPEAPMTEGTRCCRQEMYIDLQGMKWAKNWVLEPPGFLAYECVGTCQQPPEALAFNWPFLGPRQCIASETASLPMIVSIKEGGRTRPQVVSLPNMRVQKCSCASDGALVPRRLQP
# [14] = biological target: Calmodulin-1 (Homo sapiens) (UniProt P0DP23); assay: CALM1 binders on microarrays, EGTA buffer, profiling panel, biochemical, small-molecule microarray, Cy5-labelled CALM1 (AID 1111); conditions: Cy5-CALM1 binding fluorescence, higher = more signal;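 also: labelled calmodulin applied in Tris saline Tween buffer holding calcium plus EGTA and DTT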
# [15] = biological target: Calmodulin-1 (Homo sapiens) (UniProt P0DP23); assay: calcium-bound CALM1 binders on microarrays, profiling panel, artefact control for SMM control-protein annotation, biochemical, small-molecule microarray, Cy5-labelled CALM1, plus calcium (AID 1112); conditions: Cy5-CALM1 binding fluorescence, higher = more signal;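 also: score merges spot fluorescence with signal to noise from triplicate slides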
# [16] = small-molecule microarray binders of probe aWnt5a, primary screen, biochemical, biotinylated probe, 635/667 nm fluorescence (AID 1113); conditions: higher = more signal;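 also: score merges 667 nm fluorescence intensity with signal-to-noise per printed feature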
# [17] = small-molecule microarray binders of probe aShh, primary screen, biochemical, biotinylated probe, 635/667 nm fluorescence (AID 1114); conditions: higher = more signal;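 also: probe is biotin-labelled aShh protein from a stem cell growth factor screen; measures binding of labelled protein to compounds printed on the slide; score merges feature fluorescence at 667 nm with signal-to-noise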
# [18] = small-molecule microarray binders of probe aNog, primary screen, biochemical, biotinylated probe, 635/667 nm fluorescence (AID 1115); conditions: higher = more signal;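 also: probe is biotinylated aNog protein used at 0.15 µg/mL for 1 h at 4 C; z-score combines 667 nm fluorescence of each spot with its signal to noise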
# [19] = biological target: Torsin-1A-interacting protein 1 (Homo sapiens) (UniProt Q5JTV8); assay: LAP1 binders from COS7 cell lysate, primary screen, small-molecule microarray, 635/667 nm fluorescence (AID 1116); conditions: COS7-hLAP1 lysate binding, 635 nm fluorescence, higher = more signal
# Chain of Torsin-1A-interacting protein 1 (Homo sapiens) (Q5JTV8 whole entry, looked up): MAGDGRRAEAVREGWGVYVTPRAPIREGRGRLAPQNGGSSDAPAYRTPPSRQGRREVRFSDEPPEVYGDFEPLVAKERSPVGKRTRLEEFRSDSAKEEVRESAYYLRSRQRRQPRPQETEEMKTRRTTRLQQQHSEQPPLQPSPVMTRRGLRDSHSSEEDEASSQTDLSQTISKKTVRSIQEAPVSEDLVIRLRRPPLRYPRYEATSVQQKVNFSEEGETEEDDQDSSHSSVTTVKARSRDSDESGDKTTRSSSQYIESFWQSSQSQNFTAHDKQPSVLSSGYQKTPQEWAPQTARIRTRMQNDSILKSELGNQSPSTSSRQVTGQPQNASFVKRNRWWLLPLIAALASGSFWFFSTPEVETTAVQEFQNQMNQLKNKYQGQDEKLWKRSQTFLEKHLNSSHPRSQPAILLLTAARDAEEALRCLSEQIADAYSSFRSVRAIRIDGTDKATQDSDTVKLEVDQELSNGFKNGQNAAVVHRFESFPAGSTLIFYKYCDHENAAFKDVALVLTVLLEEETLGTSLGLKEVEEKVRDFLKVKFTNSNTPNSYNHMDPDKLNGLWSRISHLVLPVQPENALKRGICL
# [20] = biological target: Alpha-bungarotoxin (Bungarus multicinctus) (UniProt P60615); assay: alpha-bungarotoxin binders on microarray, profiling panel, artefact control for SMM control protein annotation, biochemical, small-molecule microarray, Alexa647 label, 635/667 nm fluorescence (AID 1117); conditions: alpha-BTX-A647 binding fluorescence, higher = more signal
# Chain of Alpha-bungarotoxin (Bungarus multicinctus) (P60615 whole entry, looked up): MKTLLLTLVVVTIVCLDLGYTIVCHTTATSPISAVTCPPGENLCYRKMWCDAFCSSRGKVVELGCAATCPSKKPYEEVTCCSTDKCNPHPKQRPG
SMILES,composite z-score [1],composite z-score [2],composite z-score [3],z-score [4],composite z-score [5],composite z-score [6],composite z-score [7],composite z-score [8],composite z-score [9],composite z-score [10],composite z-score [11],z-score [12],composite z-score [13],composite z-score [14],composite z-score [15],composite z-score [16],composite z-score [17],composite z-score [18],composite z-score [19],composite z-score [20]
CC1CC/C=C\[C@H]2OC34C=CCN(C(C)(C)C)C(=O)[C@H]3N(C(CO)C(C)C)C(=O)[C@@H]4C2C(=O)O1 (stereo not given in full),0.337,-0.193,-0.347,0.792 (inactive),0.352,0.156,-0.33,0.27,0.391,0.524,-1.26,0.434,0.272,-0.745,-0.554,-0.0882,0.0469,-0.316,0.952,-0.62
O=C1[C@@]23C=C(Br)[C@H](C[C@@H]2COC3)[C@@]12CO2,0.35,-0.419,-0.555,0.536 (inactive),0.266,0.638,0.566,0.514,0.449,0.262,0.368,-2.52,0.531,-0.293,-0.87,-0.102,-0.0396,-0.172,0.245,0.53
C=C(C)[C@@H]1CC=C(C(O)C2C=CC3C(=O)N(c4ccccc4)C(=O)C3N2Nc2ccc(C#N)cc2)CC1 (stereo not given in full),1.31,0.327,1.15,0.857 (inactive),0.997,1.31,0.628,1.34,-0.0273,0.749,1.47,-0.768,0.0506,1.75,0.424,-0.0431,0.0469,1.5,-0.243,1.92
CCOC(=O)C1=CCC(c2ccccc2)N(S(=O)(=O)c2ccc([N+](=O)[O-])cc2)C1 (stereo not given),-0.0755,0.36,0.507,-0.33 (inactive),-0.16,0.265,0.0475,0.163,-0.115,0.918,0.992,-1.93,-0.276,-0.36,-0.0871,-0.147,0.0048,-0.425,0.853,-0.165
CCN(CC)c1ccc(N2CC=CC34O[C@@H]5/C=C\CCC(C)OC(=O)C5[C@H]3C(=O)N(C(C)CO)[C@@H]4C2=O)cc1 (stereo not given in full),-0.516,-0.47,-0.514,0.0828 (inactive),-0.408,-0.189,-0.455,-0.159,0.492,1.5,-0.344,0.0645,-0.292,-0.847,-1.66,-0.0346,-0.0709,-0.318,0.187,-1.04
[N-]=[N+]=Nc1ccccc1[C@@H]1OC(c2ccc(OCCCO)cc2)=N[C@]1(Cc1ccccc1)C(=O)NCc1ccccc1,1.57,1.24,1.37,0.459 (inactive),1.02,1.06,0.0762,0.395,0.0944,0.604,0.656,-2.53,-0.0068,2.46,1.33,0.166,0.628,1.95,2.27,2.92
O=C1C2C=CC(C(O)c3ccc4c(c3)OCO4)N(Nc3ccccc3)C2C(=O)N1c1ccccc1 (stereo not given),1.41,0.45,1.09,0.243 (inactive),0.781,-0.157,-0.0637,0.71,-0.541,0.477,1.36,-0.631,-0.127,1.36,0.174,-0.0286,-0.0904,1.69,0.722,1.05
CN(C)CCCC[C@@H]1NC(=O)[C@@H]2C[C@H](C(=O)O)[C@H](c3cccc(OCCO)c3)N2C1=O,1.25,-0.336,-0.165,0.0013 (inactive),-0.376,-0.461,-0.277,-0.306,0.333,-0.7,-0.927,-0.282,-0.43,-0.832,-0.238,-0.0179,-0.0793,-0.375,-0.657,-0.676

# From PubChem BioAssay
